Bioassay records as filed in PubChem.
Shown is part of a subset that was picked to be rich in hits.
Pf Dd2 growth = qHTS Primary assay for Inhibitors of Plasmodium falciparum Dd2 growth in vitro; AID 1347417, 2020; Potency, µM (highest dose often 28.9 µM), without a hit: at the highest dose activity, negative = inhibition, most hits filed as inhibitors; 120,000 compounds, 4.3% hits; P. falciparum Dd2 growth, SYBR Green, 72 h; active means well fitted inhibition curve with a large enough effect;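 further: plate controls were DMSO vehicle for no effect and reference drug for full effect; nearly all actives have a fitted effect of over 65% in size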
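Infected erythrocytes (Dd2, 0.3% parasitemia, 2.5% hematocrit final) are added to compound in RPMI-1640/Albumax II medium, grown 72 h at 37C in low oxygen, then lysed with saponin/Triton-X containing SYBR Green and read by fluorescence.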
* hit, by the source's call; i = inactive; [ ] = another dose, or the depositor's remark. Potency means the concentration at half of the fitted maximal effect.

SMILES | Pf Dd2 growth
COc1ccccc1N1CCN(c2ncc3c(n2)CCN(Cc2ccccc2F)C3)CC1 | 42%[5.79 µM]
CN(C)C[C@@H]1CN(c2ncccn2)C[C@H]1NC(=O)c1c(F)cccc1F | 0%
O=C(NC1CCCN(c2cc(-c3ccc(F)cc3)[nH]n2)C1)c1ccccc1Cl (stereo not drawn) | -5%
COc1cc2c(C(=O)N3CCN(c4cccc(C(F)(F)F)c4)CC3)cn(CC(C)C)c(=O)c2cc1OC | 8.9µM*
CCc1cccc(NC(=O)c2ccc3c(c2)N(C)C2CCCCCN2C3=O)c1 (stereo not drawn) | -27%
O=C(CCc1ccc2c(c1)OCO2)N[C@H](c1ccccn1)C1CC(O)C1 (stereo partly drawn) | 6%
CC1(C)[C@H]2CC[C@@H](CNC(=O)c3cncc(Br)c3)[C@@H]1C2 | -21%
COc1ccc(-c2noc([C@@H]3C[C@H](NC(=O)COCC(=O)O)CN3C)n2)cc1 | -18%[44.1 µM]
O=C1CCC2(CCCO2)CCN1Cc1ccc(C(F)(F)F)c(F)c1 (stereo not drawn) | -18%
O=C1N(C2CCCCC2)C[C@H]2CN(Cc3cccc(Cl)c3)CCN12 | -8%[44.1 µM]
CN(C)Cc1nnc(C2CC(NC(=O)c3ccc4c(c3)CCCO4)C2)n1C (stereo not drawn) | 6%
Cc1noc(C)c1CC(=O)N1CCC(CCOc2ccccc2F)C1 (stereo not drawn) | -15%
Cc1cc(C)cc(N2C(=O)CCSC23C(=O)N(Cc2ccccc2)c2ccccc23)c1 (stereo not drawn) | i
Cc1noc(C)c1[S+](=O)([O-])N1CCC(N2CCC[S+]2(=O)[O-])CC1 | i
CC(=O)N1CCC2(CC1)CN(C(=O)c1ccc(Cl)cc1)CCO2 | 4%
Cc1ccc(S(=O)(=O)c2nc(-c3cccs3)oc2SC(C)C)cc1 | -9%
O=C(O)C1=NOC2CN([S+](=O)([O-])c3ccccc3)CC12 (stereo not drawn) | 1%
COc1cc(C(=O)NCCSc2c(C)[nH]c3ccccc23)cc(OC)c1OC | -21%
CCOc1ccc2oc(=O)cc(CN3CCN(Cc4ccc(C)cc4)CC3)c2c1 | i
CCOc1ccc(CCNC(=O)C2CCN(Cc3nc(-c4ccc(OC)c(OC)c4)oc3C)CC2)cc1OCC | i
O=C1NCCOCCN(C(=O)COc2ccccc2)[C@H]2CCC[C@@H]12 | 48%
CC(NC(=O)Cc1cccn1-c1cccc(Cl)c1)c1cccnc1 (stereo not drawn) | -19%
COc1cccc(CNC(=O)c2cc(-c3ccc(Cl)s3)nc3ccccc23)c1 | -2%
CN(CC1(CO)CCOCC1)C(=O)c1cc(COc2ccccc2)[nH]n1 | -4%
CCn1cc2nc(SCc3cccc(C(F)(F)F)c3)n(Cc3ccc(C)cc3)c(=O)c2n1 | 10µM*
SMILES | Pf Dd2 growth
COCC(=O)N1CC[C@]2(O)CCN(C(=O)c3ccccc3N(C)C)C[C@@H]2C1 | -3%
CCc1ncc(CN2CCCC(C(=O)Nc3ccccc3-c3ccc(OC)cc3)C2)cn1 (stereo not drawn) | i
CC(C)c1nnc(C2CN(C(=O)C3CCCCC3)CC23CCOCC3)o1 (stereo not drawn) | -12%
CC(C)CCN1C(=O)CC[C@]2(C(=O)N3CCN(c4ccc(F)cc4)CC3)CCCC[C@@H]12 | 10µM*
COc1ccc(C2=CC(c3ccc(N(C)C)cc3)n3nnnc3N2)cc1 (stereo not drawn) | 83%
COc1cncc(Nc2ncc(-c3cccc(N(C)C)c3)c3c2OCC3)c1 | 7.1µM*
COCCOc1ccc2c(n1)CCN(C(=O)c1cccnc1)C2 | 29%
O=c1c2nc(N3CCC(c4ccccc4)CC3)ccc2ncn1C1CC1 | -12%[44.1 µM]
COc1cc2c(cc1OC)C(CNC(=O)c1cccs1)N(C(=O)Nc1ccccc1)CC2 (stereo not drawn) | 8.9µM*
COc1ccc(CNC(=O)Cn2c(-c3ccc(F)cc3)nc(C)cc2=O)cc1OC | i
O=C1CCN(C(=O)C2CCCCC2)CCCC(C(=O)NCc2ccccc2)CCN1 (stereo not drawn) | -21%
O=C1CCN(C(=O)c2cc3ccccc3[nH]2)CCCC(CO)CCN1 (stereo not drawn) | -1%
COc1cccc(/C=C/c2onc(C)c2S(=O)(=O)N2CCC(C(=O)N3CCC(C)CC3)CC2)c1 | -9%
COc1ccc(C2C=C(c3ccc(F)cc3)Nc3nc(-c4ccc(Cl)cc4)nn32)cc1 (stereo not drawn) | 1.1µM*
COCCN1C(=O)c2cccn2CC1CNC(=O)c1ccoc1 (stereo not drawn) | -12%
COc1ccc(OC)c(NC(=O)C(C)n2c(=O)c(-c3ccccc3NC(C)=O)nc3ccccc32)c1 (stereo not drawn) | 11µM*
CCn1nccc1C(=O)N1CCCCCCNC(=O)[C@@H]2CCC[C@@H]21 | 8%
FC(F)(F)c1ccc2nc([C@H]3CCN(CC4CC4)C3)[nH]c2c1 | 13µM*
CCNC(=O)N1Cc2[nH]cnc2C[C@H]1c1nc(-c2ccc(F)c(Cl)c2)no1 | i
COc1ccccc1CCC(=O)Nc1ccc(-c2nnc3n2CCCC3)cc1 | i
CN1C[C@@H](NS(C)(=O)=O)C[C@H]1c1nc(-c2ccc(Cl)cc2)no1 | i
OC1(CN2CCN(C(c3ccccc3)c3ccccc3)CC2)CNCCOC1 (stereo not drawn) | 6.3µM*
CC1CCCCN1C(=O)Cn1ncc2c3ccccc3n(Cc3ccccc3F)c2c1=O (stereo not drawn) | 13µM*
O=C(CCCc1cn[nH]c1)N1CCCC(CCc2c(F)cccc2F)C1 (stereo not drawn) | -19%
Cc1cnc(NC(=O)c2ccc3c(c2)OCCN(C2CCC2)C3)s1 | i
SMILES | Pf Dd2 growth
COCc1nnc(NC(=O)CN2CCN(c3nccnc3C#N)CC2)s1 | i
CCN(CC)C(=O)C1CCN(S(=O)(=O)c2ccc3c(c2)CCCN3C(C)=O)CC1 | -4%
Cc1cc(-c2nc3ncccc3o2)ccc1NC(=O)COc1ccccc1C | 2%
COc1ccc2c(c1)c(CN1CCC3(CC1)CC(O)CCO3)cn2C (stereo not drawn) | -2%
COCC1CN(C(C)=O)CC12CCN(C(=O)Cc1ccc(OC)cc1)CC2 (stereo not drawn) | i
CC1(C)[C@H]2CC[C@@H](CN[S+](=O)([O-])c3ccccc3)[C@@H]1C2 | 11µM*
N#Cc1c(C(F)(F)F)cc(-c2ccc(F)cc2)nc1SCC(=O)Nc1ccccc1 | -1%
CCN1CCN(c2nc3c(s2)CN(C(=O)CCC(C)C)CC3)CC1 | i
CC(NC(=O)Cn1c(=O)oc2cc(S(=O)(=O)N3CCCCCC3)ccc21)c1ccccc1 (stereo not drawn) | 17%
COCCN1CC(CO)C2(CCN(Cc3cccc(Cl)c3)CC2)C1 (stereo not drawn) | 10µM*
COc1ccccc1-c1nnc2n1C(C(=O)NCCc1ccc(Cl)cc1)CC2 (stereo not drawn) | 1.8µM*
CCc1ccccc1S(=O)(=O)N1CCC(N(C(=O)COC)C2CCOCC2)CC1 | -20%
COc1ccc(CCNC(=O)C2CCN(S(=O)(=O)c3c(C)noc3/C=C/c3ccc(C)cc3)CC2)cc1OC | -5%
COc1cccc(-c2noc(COC(=O)C3=CN(C)S(=O)(=O)N=C3C)n2)c1 | 13%
O=C(c1ccc(Cl)cc1)N1CC2(CCN(CC3CCCCC3)CC2)Cc2ccccc21 | 5.6µM*
Cc1ccc(SC2CCN(Cc3cc4n(n3)CCNC4)CC2)cc1 | 10µM*
Cn1cnc(CN2CCNc3cc(Nc4ccccc4)ncc3C2)c1 | i
Cc1ccc(Cn2c(C3CCN(C(=O)c4ccc(C)s4)CC3)n[nH]c2=O)cc1 | 11µM*
